Some test systems named below: SR leukemia; RPMI-8226 leukemia; OVCAR-8 ovarian; OVCAR-5 ovarian; OVCAR-4 ovarian; SK-OV-3 ovarian; IGROV1 ovarian; OVCAR-3 ovarian; HS 578T breast; NCI/ADR-RES ovarian; T-47D breast; BT-549 breast; MDA-MB-435 melanoma; SW-620 colon; HCT-116 colon; HCC-2998 colon; KM12 colon; MCF7 breast.
What all share (test): NCI-60 one-dose screen, 48 h (100 = growth as untreated, 0 = no growth, -100 = all killed)
What all share (conditions): 10 µM unless noted

Data on 9 molecules can be found in PubChem BioAssay (NCI).

Structures are written as SMILES. About 83,000 compounds went through this panel and 20% of them were active in at least one assay; those are over-represented in the sample as a whole.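 Note: values are percent growth. 100 is the growth of untreated cells, values between 100 and 0 indicate rising inhibition; between -100 and 0 indicates cell death.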 Values without a mark were called inactive. The source made the active and inactive calls. Rule for the calls: active = growth percent below 10; inactive = the rest.

Take `COc1cc(-c2nc(-c3ccc(-c4nc5ccc(F)cc5[nH]4)cc3)no2)cc(OC)c1OC`: the growth was 32.5% in the assay with SR leukemia; -15.3% (active) in the assay on RPMI-8226 leukemia; 5.86% (active) in the assay on OVCAR-8 ovarian; 72.9% in the assay with OVCAR-5 ovarian; 30.9% in the assay on OVCAR-4 ovarian; 85.5% with SK-OV-3 ovarian. The growth in the assay on IGROV1 ovarian is 47.3%; in the assay on OVCAR-3 ovarian, 36.6%; in the assay on HS 578T breast, 30.5%; in the assay with NCI/ADR-RES ovarian, 13.3%; in the assay on T-47D breast it was 8.56% (active); in the assay with BT-549 breast, 35.7%. The growth in the assay with MDA-MB-435 melanoma is 46.8%; in the assay with SW-620 colon, 55.3%; in the assay on HCT-116 colon, 28.2%; in the assay on HCC-2998 colon, 81.5%; with KM12 colon, 11.5%.
`Nc1ccc(C2=NNC(=O)Cc3cc4c(cc32)OCCO4)cc1Cl`: the growth in the assay on SR leukemia was 19.6%; with RPMI-8226 leukemia, 56.2%; with OVCAR-8 ovarian it was 60.1%; with OVCAR-5 ovarian, 69.7%; with OVCAR-4 ovarian, 87.8%; in the assay on SK-OV-3 ovarian, 57.1%. Also, the growth in the assay with IGROV1 ovarian was 40.8%; in the assay on OVCAR-3 ovarian it was -14.1% (active); in the assay with HS 578T breast it was 62.2%; in the assay with NCI/ADR-RES ovarian, 12%; in the assay on T-47D breast, 44.2%; in the assay on BT-549 breast it was 48.5%. Besides, the growth is 18.7% with SW-620 colon; 18.8% with MCF7 breast; 20.1% with HCT-116 colon; 61.9% in the assay on HCC-2998 colon; 16% in the assay with KM12 colon.
In the case of `C=C(C)[C@@H]1CC[C@]2(C(=O)NC(COC(=O)C(Cl)Cl)(COC(=O)C(Cl)Cl)COC(=O)C(Cl)Cl)CC[C@]3(C)[C@H](CC[C@@H]4[C@@]5(C)CC[C@H](OC(C)=O)C(C)(C)[C@@H]5CC[C@]43C)[C@@H]12`, the growth was 20.4% in the assay on SR leukemia; 2.68% (active) in the assay on RPMI-8226 leukemia; 73.6% in the assay on OVCAR-8 ovarian; 80.7% in the assay with OVCAR-5 ovarian; 54.5% in the assay with OVCAR-4 ovarian; 82.1% in the assay on SK-OV-3 ovarian. Also, the growth was 84.3% in the assay with IGROV1 ovarian; 57.5% with OVCAR-3 ovarian; 71.5% in the assay on HS 578T breast; 71% in the assay with NCI/ADR-RES ovarian; 31.9% with T-47D breast; 80.4% in the assay on BT-549 breast. For the same molecule, the growth with MDA-MB-435 melanoma was 73.6%; in the assay with SW-620 colon, 62.1%; in the assay with MCF7 breast, 21.4%; with HCT-116 colon, -16.7% (active); in the assay on HCC-2998 colon it was 66.1%; with KM12 colon it was 36.8%.
On to `C=C1C(=O)O[C@H]2[C@H]1CC/C(COC(=O)NCc1c[nH]c3ccc(OC)cc13)=C\CC[C@@]1(C)O[C@@H]21`, for which the growth is 8.82% (active) with SR leukemia; -25.8% (active) in the assay with RPMI-8226 leukemia; 21.3% with OVCAR-8 ovarian; 45.2% with OVCAR-5 ovarian; 19.9% with OVCAR-4 ovarian; 68.3% in the assay with SK-OV-3 ovarian. The growth with IGROV1 ovarian is -21.7% (active); with OVCAR-3 ovarian, -84.2% (active); in the assay on HS 578T breast, 61.8%; in the assay on NCI/ADR-RES ovarian, 73.1%; in the assay on T-47D breast, -52% (active); in the assay on BT-549 breast, -24% (active). Also, the growth in the assay with MDA-MB-435 melanoma was 22.3%; in the assay with SW-620 colon, -57.6% (active); in the assay with HCT-116 colon, -79.4% (active); in the assay with HCC-2998 colon, 45.1%; with KM12 colon it was 51.3%.
As for `COc1ccccc1-[n+]1cc(-c2ccc(-c3ccccc3)cc2)n2c1CCCCC2`, the growth in the assay with SR leukemia was 8.54% (active); in the assay with RPMI-8226 leukemia, -14.7% (active); in the assay on OVCAR-8 ovarian, 2.74% (active); with OVCAR-5 ovarian it was 18.4%; in the assay on OVCAR-4 ovarian, 20.2%; with SK-OV-3 ovarian, -18.1% (active). For the same molecule, the growth in the assay with IGROV1 ovarian was 16.6%; in the assay with OVCAR-3 ovarian it was 9.07% (active); with HS 578T breast, 22.1%; in the assay on NCI/ADR-RES ovarian, 86.9%; in the assay on T-47D breast, -5.11% (active); in the assay on BT-549 breast it was -1.37% (active). Further, the growth is 6.5% (active) with MDA-MB-435 melanoma; 14.6% in the assay with SW-620 colon; 4.74% (active) with MCF7 breast; 6.3% (active) with HCT-116 colon; 21.5% in the assay with HCC-2998 colon; 4.15% (active) in the assay on KM12 colon.
Consider `CC(C)(C)OC(=O)N1CCCN(CCNc2nccc(-c3c(-c4cccc(O)c4)nc4sccn34)n2)S1(=O)=O`, for which the growth with SR leukemia is 77.3%; in the assay with RPMI-8226 leukemia, 96.8%; with OVCAR-8 ovarian it was 96.8%; in the assay on OVCAR-5 ovarian, 114%; in the assay on OVCAR-4 ovarian it was 108%; in the assay on SK-OV-3 ovarian, 69.5%. Besides, the growth in the assay on IGROV1 ovarian was 79.5%; in the assay on OVCAR-3 ovarian it was 119%; with HS 578T breast, 109%; with NCI/ADR-RES ovarian, 99%; in the assay with T-47D breast, 86.6%; in the assay on BT-549 breast, 136%. For the same molecule, the growth in the assay on MDA-MB-435 melanoma is 54.1%; in the assay with SW-620 colon, 131%; with MCF7 breast it was 97.8%; with HCT-116 colon it was 81.7%; in the assay on HCC-2998 colon it was 108%; with KM12 colon, 111%.
For the molecule `CCc1onc(-c2ccc(OC)cc2)c1-c1ccccc1OCCN(CC)CC`, the growth in the assay on SR leukemia was 66.5%; in the assay on RPMI-8226 leukemia it was 91.3%; in the assay on OVCAR-8 ovarian, 96.3%; in the assay on OVCAR-5 ovarian, 91.5%; with OVCAR-4 ovarian it was 90.8%; with SK-OV-3 ovarian, 101%. In addition, the growth is 83.3% in the assay with IGROV1 ovarian; 96.8% with OVCAR-3 ovarian; 89.6% in the assay on HS 578T breast; 75.2% with NCI/ADR-RES ovarian; 91.7% with T-47D breast; 81.1% in the assay with BT-549 breast. Also, the growth with SW-620 colon was 94.7%; with MCF7 breast it was 95.6%; in the assay with HCT-116 colon it was 70.9%; with HCC-2998 colon, 80.8%.
`C#CCNc1nc(NCCNC(=O)CCl)nc(N(C)CCCCc2ccccc2)n1`: the growth was 62.1% with SR leukemia; 89.2% in the assay with RPMI-8226 leukemia; 101% in the assay with OVCAR-8 ovarian; 109% with OVCAR-5 ovarian; 96.6% in the assay with OVCAR-4 ovarian; 101% with SK-OV-3 ovarian. Moreover, the growth was 78.9% in the assay on IGROV1 ovarian; 94.3% in the assay on OVCAR-3 ovarian; 94.2% with HS 578T breast; 102% in the assay with NCI/ADR-RES ovarian; 93% with T-47D breast; 76.3% in the assay on BT-549 breast. Moreover, the growth in the assay with SW-620 colon is 97.9%; in the assay on MCF7 breast, 86%; in the assay on HCT-116 colon, 79.1%; in the assay on HCC-2998 colon it was 108%; in the assay with KM12 colon, 99.1%.
Regarding `CCN(CC)Cc1cc(Nc2ccnc3ccc(OC)cc23)ccc1O`, the growth in the assay with SR leukemia was 7.65% (active); in the assay with RPMI-8226 leukemia it was 48.5%; in the assay with OVCAR-8 ovarian, 28.4%; with OVCAR-5 ovarian it was 55%; with OVCAR-4 ovarian, 55.3%; in the assay with SK-OV-3 ovarian it was 73.6%. Also, the growth is 23.8% in the assay on IGROV1 ovarian; 50.8% in the assay with OVCAR-3 ovarian; 77.2% in the assay on HS 578T breast; 35.8% in the assay with NCI/ADR-RES ovarian; -43.9% (active) with T-47D breast; 55.2% with BT-549 breast. Also, the growth with MDA-MB-435 melanoma was 47.6%; in the assay with SW-620 colon it was 27.5%; in the assay on MCF7 breast, 22.9%; in the assay on HCT-116 colon, 16.2%; with HCC-2998 colon, 32.8%; with KM12 colon it was 42.2%.
